Laboratory results taken from PubChem BioAssay.
Where “and” joins values, the source holds several entries; their conditions need not be identical. Identical values can stand only once. Calls of active or inactive are those of the source.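 How the source made its calls, unless noted: active means thallium flux through the channel raised or lowered by more than 3 SD from vehicle-only wells, actives on both sides; inactive means the rest.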

Assays:
[1] = Wnt pathway potentiators raising nuclear beta-catenin – imaging, WNT3A-conditioned medium, mouse C2C12, NPC library, primary screen (AID 1117326; in the data active means nuclear beta-catenin stimulation mostly above about 4.2%, no sharp cut-off; inactive means mostly below about 10%); conditions: stronger effect = higher value
[2] = stimulators of insulin release from INS-1E, primary screen, cell-based, 5 mM glucose, NPC library (AID 1117329;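 active means compound raises insulin release from rat beta cells at 5 mM glucose, no numeric limit stated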); conditions: rat INS-1E insulin secretion, at 10 µM, stronger effect = higher value
[3] = growth inhibition of GSK3B-pretreated HCT116 cells – cell-based, CellTiter-Glo, 0.2 to 20 µM (AID 1117336;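 active means compounds lowering colon cancer cell viability after pretreatment blocking the GSK3B kinase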); conditions: HCT116 viability after GSK3B inhibitor, at 20 µM, stronger effect = higher value
[4] = inhibition of endothelial tube formation, primary screen, imaging, VEGF stimulated, CD31 staining, tube area, NPC library (AID 1117340;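 active means compound that reduces growth-factor-driven endothelial tube area in a mixed cell culture, no cutoff stated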); conditions: VEGF-stimulated ADSC/ECFC co-culture, at 10 µM, stronger effect = higher value
[5] = GLP1 release stimulators, primary, NCI-H716, NPC library (AID 1117341;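 active means compound raises GLP1 secretion from the human gut endocrine cells, with no numeric limit stated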); conditions: NCI-H716 cells, at 10 µM, stronger effect = higher value
[6] = HCT116 colon cancer cell growth inhibition, primary screen, CellTiter-Glo luminescence, NPC library (AID 1117342;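 active means compounds that lower survival of HCT116 colon cancer cells in the luminescence readout, no numeric limit stated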); conditions: at 20 µM (top of the series)
[7] = reduced SW480 viability measured with CellTiter-Glo, NPC library, primary (AID 1117343;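 active means compounds that lower viability of the colon cancer cells in the luminescence readout, with no numeric limit stated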); conditions: CellTiter-Glo luminescence; at 20 µM (top of the series)
[8] = NPC library primary testing for decreased DLD-1 cell viability via CellTiter-Glo (AID 1117346;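 active means compounds that lower survival of DLD-1 colon cancer cells in the luminescence readout, no cutoff given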); conditions: DLD-1 viability, CellTiter-Glo luminescence; at 20 µM (top of the series)
[9] = biological target: 6-phosphogluconate dehydrogenase, decarboxylating (Homo sapiens) (UniProt P52209); assay: inhibition of human phosphogluconate dehydrogenase – biochemical, recombinant enzyme, NADPH absorbance, primary screen (AID 1159550;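 active means at least 20% inhibition of 6-phosphogluconate dehydrogenase activity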); conditions: recombinant 6PGD, NADPH absorbance 341 nm; at 10 µM; stronger effect = higher value
Sequence of 6-phosphogluconate dehydrogenase, decarboxylating (Homo sapiens) (P52209 whole entry, looked up): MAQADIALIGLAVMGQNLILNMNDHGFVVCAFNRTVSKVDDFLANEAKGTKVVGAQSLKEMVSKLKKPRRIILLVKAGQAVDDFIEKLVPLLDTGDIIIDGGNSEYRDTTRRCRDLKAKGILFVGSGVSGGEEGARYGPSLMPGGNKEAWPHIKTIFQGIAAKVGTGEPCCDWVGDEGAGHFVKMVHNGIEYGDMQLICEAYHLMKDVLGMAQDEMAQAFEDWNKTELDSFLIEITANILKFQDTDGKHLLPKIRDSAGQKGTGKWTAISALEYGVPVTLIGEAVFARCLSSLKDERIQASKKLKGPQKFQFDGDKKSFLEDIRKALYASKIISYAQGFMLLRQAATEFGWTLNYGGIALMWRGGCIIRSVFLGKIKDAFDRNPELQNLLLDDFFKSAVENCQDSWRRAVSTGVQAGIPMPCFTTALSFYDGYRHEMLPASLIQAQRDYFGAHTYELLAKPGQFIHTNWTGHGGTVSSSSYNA

[10] = EMT-state selective cytotoxicity in co-culture – imaging, PC-3E GFP, TEM4-18 mCherry, primary screen (AID 1345086;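 active means compounds killing one labelled cell type while sparing the other, by normalised counts and ratio limits, not self-fluorescent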;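 on all read-outs here: cells exposed to compound for 72 h before imaging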;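 on red/green cell ratio (normalised): normalised mesenchymal count divided by normalised epithelial count so high means epithelial killing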); conditions: PC-3E GFP / TEM4-18 mCherry co-culture, imaging cell counts, at 1 µM; for red/green cell ratio (normalised): actives lie on both sides, counts scaled to control wells, 1 = unselective
[11] = viability loss with induced miR-34 in A549 – imaging, A549 dox-inducible miR-34, nuclei and caspase counts, primary screen (AID 1347080;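 active means compounds whose cell count with miR-34 switched on is under 0.7 times the count with it off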); conditions: A549 miR-34 inducible, Hoechst nuclei count, 48 h
[12] = MELAS cybrid and Rieske KO viability enhancers – cell-based, MELAS cybrids, Rieske KO mouse fibroblasts, CellTiter-Glo, primary screen (AID 1508586;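 active means mean z-score across replicates of 1.96 or higher in either the MELAS or the Rieske mutant cell line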;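 further: z relative to plate mean and SD of compound and empty wells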); conditions: low glucose
[13] = biological target: NAD(+) hydrolase SARM1 (Homo sapiens) (UniProt Q6SZW1); assay: blocking NAD cleavage by SARM1 SAM-TIR – cell lysate, NAD-Glo luminescence (AID 1508614;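 active means compound whose remaining NAD level is above about 45 nM, limit read from the data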); conditions: SAM-TIR HEK293T lysate NADase, at 1 µM, stronger effect = higher value
Sequence of NAD(+) hydrolase SARM1 (Homo sapiens) (Q6SZW1 whole entry, looked up, the tested form may be a part): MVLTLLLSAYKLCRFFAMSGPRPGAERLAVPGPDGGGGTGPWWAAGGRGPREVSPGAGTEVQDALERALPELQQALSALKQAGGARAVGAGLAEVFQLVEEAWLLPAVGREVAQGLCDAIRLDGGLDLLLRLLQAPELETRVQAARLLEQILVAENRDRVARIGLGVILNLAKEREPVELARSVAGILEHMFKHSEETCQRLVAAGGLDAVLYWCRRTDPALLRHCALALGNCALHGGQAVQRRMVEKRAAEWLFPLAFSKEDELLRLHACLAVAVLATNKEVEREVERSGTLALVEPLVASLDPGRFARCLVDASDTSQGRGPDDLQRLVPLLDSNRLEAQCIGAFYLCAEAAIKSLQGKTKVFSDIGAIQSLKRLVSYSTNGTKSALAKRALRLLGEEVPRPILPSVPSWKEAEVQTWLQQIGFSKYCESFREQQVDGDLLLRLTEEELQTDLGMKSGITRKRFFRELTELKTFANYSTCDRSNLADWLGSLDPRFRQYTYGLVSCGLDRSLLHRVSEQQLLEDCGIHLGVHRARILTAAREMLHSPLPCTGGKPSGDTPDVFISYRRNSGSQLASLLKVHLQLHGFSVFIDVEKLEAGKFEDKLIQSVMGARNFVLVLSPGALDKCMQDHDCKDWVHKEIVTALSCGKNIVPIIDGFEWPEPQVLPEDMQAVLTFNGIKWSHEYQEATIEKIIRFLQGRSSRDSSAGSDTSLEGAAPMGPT

[14] = biological target: Mitogen-activated protein kinase 7 (Homo sapiens) (UniProt Q13164); assay: Gal4-ERK5 driven luciferase induction – cell-based, HTS, primary screen (AID 1508626;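 active means luciferase signal above three times the same-plate solvent-only control wells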;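 further: luciferase driven by Gal4-ERK5 fusion binding five Gal4 sites before minimal TATA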); conditions: HeLa Gal4-ERK5 transactivation, 18 h, at 5 µM, stronger effect = higher value
Sequence of Mitogen-activated protein kinase 7 (Homo sapiens) (Q13164 whole entry, looked up, the tested form may be a part): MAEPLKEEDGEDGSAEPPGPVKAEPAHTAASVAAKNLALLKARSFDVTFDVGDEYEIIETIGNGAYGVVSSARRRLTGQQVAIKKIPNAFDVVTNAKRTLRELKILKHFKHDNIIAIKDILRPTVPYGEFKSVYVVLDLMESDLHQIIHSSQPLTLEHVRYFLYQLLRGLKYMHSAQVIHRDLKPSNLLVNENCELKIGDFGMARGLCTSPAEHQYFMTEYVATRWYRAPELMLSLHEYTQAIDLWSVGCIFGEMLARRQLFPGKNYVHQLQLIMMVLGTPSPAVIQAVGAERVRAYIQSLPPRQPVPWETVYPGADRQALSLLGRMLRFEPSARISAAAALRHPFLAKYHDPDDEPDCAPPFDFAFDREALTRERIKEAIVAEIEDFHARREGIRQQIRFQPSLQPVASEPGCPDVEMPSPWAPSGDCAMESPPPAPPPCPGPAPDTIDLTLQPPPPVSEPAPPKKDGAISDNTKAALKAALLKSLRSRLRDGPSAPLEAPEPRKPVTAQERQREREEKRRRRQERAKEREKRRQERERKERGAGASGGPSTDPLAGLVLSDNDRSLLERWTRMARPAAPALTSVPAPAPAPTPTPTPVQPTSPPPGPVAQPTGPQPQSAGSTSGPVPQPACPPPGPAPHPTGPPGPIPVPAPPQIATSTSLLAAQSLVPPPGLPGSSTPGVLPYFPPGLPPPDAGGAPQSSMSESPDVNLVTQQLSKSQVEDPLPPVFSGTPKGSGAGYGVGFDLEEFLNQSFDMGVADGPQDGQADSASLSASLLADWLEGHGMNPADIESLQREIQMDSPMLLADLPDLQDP

F380Y = assay: BK channel mutant inhibitors and activators – cell-based, U2OS BacMam, thallium flux, beta subunits, selectivity assay, profiling panel (AID 1259406); conditions: U2OS BacMam BK variants, at 30 µM;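 further: initial slope of Thallos dye fluorescence rise after thallium is added; log ratio against the mean of 0.3% DMSO vehicle wells on the same plate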
F380Y/beta2Delta = assay: as above; conditions: U2OS BacMam BK variants, at 30 µM
[15] = biological target: Calcium-activated potassium channel subunit alpha-1 (Homo sapiens) + Leucine-rich repeat-containing protein 26 (Homo sapiens) (UniProt Q12791+Q2I0M4); assay: as above; conditions: U2OS BacMam BK variants, F380Y/Slo1WT/gamma1, at 30 µM
Sequence of Calcium-activated potassium channel subunit alpha-1 (Homo sapiens) + Leucine-rich repeat-containing protein 26 (Homo sapiens) (Q2I0M4 whole entry, looked up, one chain of several): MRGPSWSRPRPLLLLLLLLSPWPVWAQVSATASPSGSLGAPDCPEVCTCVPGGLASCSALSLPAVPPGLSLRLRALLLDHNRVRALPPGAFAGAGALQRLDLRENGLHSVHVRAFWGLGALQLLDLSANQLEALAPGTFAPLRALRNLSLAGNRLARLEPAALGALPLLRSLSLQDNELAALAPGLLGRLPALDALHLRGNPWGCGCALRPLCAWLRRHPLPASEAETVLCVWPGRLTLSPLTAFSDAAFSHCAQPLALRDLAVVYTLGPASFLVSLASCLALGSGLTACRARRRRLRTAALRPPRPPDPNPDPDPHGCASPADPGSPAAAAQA

R275C = assay: as above; conditions: U2OS BacMam BK variants, at 30 µM
R275C/beta1 = assay: as above; conditions: U2OS BacMam BK variants, at 30 µM
R275C/beta2Delta = assay: as above; conditions: U2OS BacMam BK variants, at 30 µM
[16] = measured here: epithelial PC-3E GFP cell survival
[17] = measured here: mesenchymal TEM4-18 mCherry cell survival
[18] = MELAS cybrid survival, CellTiter-Glo 48 h, stronger effect = higher value
[19] = Rieske KO mouse fibroblast survival, CellTiter-Glo 72 h

Nc1ccc(S(=O)(=O)c2ccc(N)cc2)cc1
inactive: nuclear beta-catenin stimulation ([1]; at 10 µM) -0.7% | insulin secretion stimulation [2] -2.3% | viability decrease [3] -8.05% | tube area decrease [4] 8.8% | GLP1 secretion stimulation [5] -1.2% | inhibition of viability [6] 1.3% | viability decrease (inhibition) [8] 7.95% | inhibition [9] 14.4% | red/green cell ratio (normalised) [10] 1.31 | fold change ([11]; stronger effect = lower value, cell number ratio, induced over uninduced) 0.912 and 0.897 and 0.875 | z-score [12, 18] 0.848 | remaining NAD [13] 10 nM | luciferase signal [14] 32 AU | log fold change Tl+ flux (F380Y) 0.0363 | log fold change Tl+ flux (F380Y/beta2Delta) 0.0421 | log fold change Tl+ flux [15] -0.0163 | log fold change Tl+ flux (R275C) -0.00888 | log fold change Tl+ flux (R275C/beta1) -0.0191 | log fold change Tl+ flux (R275C/beta2Delta) 0.0154
0.158: z-score [12, 19]
1.49: normalised cell number [10, 17]
9830 and 8600 and 10200: cell count ([11]; measured here: total cells with miR-34 induction, stronger effect = lower value)
2.46 and 1.04 and 1.7: fold change ([11]; measured here: relative caspase fold change +Dox/-Dox)
-0.4%: nuclear beta-catenin stimulation ([1]; stimulation, at 2 µM)
10800 and 9580 and 11700: cell count ([11]; measured here: total cells without miR-34 induction)
active: viability decrease (inhibition) [7] 59.5%
1.14: normalised cell number [10, 16]

CCCNC(C)C(=O)Nc1ccccc1C (stereo not given)
1.32: normalised cell number [10, 17]
0.93: normalised cell number [10, 16]
inactive: nuclear beta-catenin stimulation ([1]; at 10 µM) 2.8% | insulin secretion stimulation [2] -0.2% | viability decrease [3] -19.3% | tube area decrease [4] -7.6% | GLP1 secretion stimulation [5] -2.8% | inhibition of viability [6] -6.47% | viability decrease (inhibition) [7] 14.5% | viability decrease (inhibition) [8] -13.2% | inhibition [9] 10.3% | red/green cell ratio (normalised) [10] 1.41 | z-score [12, 18] 0.649 and 0.0198 and 0.84 | remaining NAD [13] 10 nM | luciferase signal [14] 232 AU | log fold change Tl+ flux (F380Y) 0.0152 | log fold change Tl+ flux (F380Y/beta2Delta) 0.0464 | log fold change Tl+ flux [15] -0.0185 | log fold change Tl+ flux (R275C) -0.0216 | log fold change Tl+ flux (R275C/beta1) -0.0631 | log fold change Tl+ flux (R275C/beta2Delta) 0.0403
-0.309 and -0.0551 and 0.281: z-score [12, 19]
0.2%: nuclear beta-catenin stimulation ([1]; stimulation, at 2 µM)

CC(C)[N+](C)(CCOC(=O)C1c2ccccc2Oc2ccccc21)C(C)C
inactive: nuclear beta-catenin stimulation ([1]; at 10 µM) 1.3% | insulin secretion stimulation [2] 0.2% | viability decrease [3] -14.9% | tube area decrease [4] 9.2% | GLP1 secretion stimulation [5] 0.4% | inhibition of viability [6] 6.7% | viability decrease (inhibition) [7] -1.5% | viability decrease (inhibition) [8] -16.9% | inhibition [9] 6.27% | red/green cell ratio (normalised) [10] 1.27 | z-score [12, 18] 0.349 | remaining NAD [13] 10 nM | luciferase signal [14] 48 AU | log fold change Tl+ flux (F380Y) 0.0202 | log fold change Tl+ flux (F380Y/beta2Delta) 0.0277 | log fold change Tl+ flux [15] -0.0355 | log fold change Tl+ flux (R275C) 0.0289 | log fold change Tl+ flux (R275C/beta1) 0.0122 | log fold change Tl+ flux (R275C/beta2Delta) -0.014
1.3: normalised cell number [10, 17]
1.02: normalised cell number [10, 16]
0.213: z-score [12, 19]
3.3%: nuclear beta-catenin stimulation ([1]; stimulation, at 2 µM)

CC(CN1c2ccccc2Sc2ccccc21)N(C)C (stereo not given)
-0.152 and -0.842 and 0.0934: z-score [12, 19]
-0.4%: nuclear beta-catenin stimulation ([1]; stimulation, at 2 µM)
active: inhibition of viability [6] 76.9% | viability decrease (inhibition) [7] 110% | log fold change Tl+ flux (F380Y) 0.2 | log fold change Tl+ flux (F380Y/beta2Delta) 0.393 | log fold change Tl+ flux (R275C/beta1) 0.305 | log fold change Tl+ flux (R275C/beta2Delta) 0.176
inactive: nuclear beta-catenin stimulation ([1]; at 10 µM) 0% | insulin secretion stimulation [2] 7.9% | viability decrease [3] 28.6% | tube area decrease [4] 14.2% | GLP1 secretion stimulation [5] 5.7% | viability decrease (inhibition) [8] 28.8% | inhibition [9] 7.15% | red/green cell ratio (normalised) [10] 0.9 | z-score [12, 18] -0.251 and 0.0297 and -0.48 | remaining NAD [13] 10 nM | luciferase signal [14] 144 AU | log fold change Tl+ flux [15] -0.00524 | log fold change Tl+ flux (R275C) -0.00748
1.05: normalised cell number [10, 17]
1.17: normalised cell number [10, 16]

CC[N+](C)(C)c1cccc(O)c1
inactive: nuclear beta-catenin stimulation ([1]; at 10 µM) -1.7% | insulin secretion stimulation [2] 0% | viability decrease [3] -29% | tube area decrease [4] -7.4% | GLP1 secretion stimulation [5] 0.7% | inhibition of viability [6] -0.1% | viability decrease (inhibition) [7] -11.1% | viability decrease (inhibition) [8] -13.2% | inhibition [9] -4.48% | red/green cell ratio (normalised) [10] 1.2 | z-score [12, 18] -0.344 | remaining NAD [13] 10 nM | luciferase signal [14] 68 AU | log fold change Tl+ flux (F380Y) 0.0242 | log fold change Tl+ flux (F380Y/beta2Delta) 0.0329 | log fold change Tl+ flux [15] -0.0327 | log fold change Tl+ flux (R275C) 0.00231 | log fold change Tl+ flux (R275C/beta1) -0.022 | log fold change Tl+ flux (R275C/beta2Delta) 0.0107
0.198: z-score [12, 19]
0.65: normalised cell number [10, 16]
0.9%: nuclear beta-catenin stimulation ([1]; stimulation, at 2 µM)
0.78: normalised cell number [10, 17]

CCN(CC)CCNC(=O)c1ccc(N)cc1
-0.144 and -0.31 and 0.675: z-score [12, 19]
0.66: normalised cell number [10, 16]
inactive: nuclear beta-catenin stimulation ([1]; at 10 µM) 1.2% | insulin secretion stimulation [2] 1.1% | viability decrease [3] 1.4% | tube area decrease [4] 8.7% | GLP1 secretion stimulation [5] 2.8% | inhibition of viability [6] 15.3% | viability decrease (inhibition) [7] -11.5% | viability decrease (inhibition) [8] -4.7% | inhibition [9] 13.2% | red/green cell ratio (normalised) [10] 0.9 | z-score [12, 18] -0.241 and -0.159 and 0.703 | remaining NAD [13] 10 nM | luciferase signal [14] 56 AU | log fold change Tl+ flux (F380Y) -0.0589 | log fold change Tl+ flux (F380Y/beta2Delta) 0.0202 | log fold change Tl+ flux [15] 0.0259 | log fold change Tl+ flux (R275C) 0.0572 | log fold change Tl+ flux (R275C/beta1) -0.0679 | log fold change Tl+ flux (R275C/beta2Delta) -0.0122
0.59: normalised cell number [10, 17]
2.4%: nuclear beta-catenin stimulation ([1]; stimulation, at 2 µM)

CN(C)CCOC(C)(c1ccccc1)c1ccccn1 (stereo not given)
-0.4 and -0.135 and 0.109: z-score [12, 19]
1.53: normalised cell number [10, 17]
inactive: nuclear beta-catenin stimulation ([1]; at 10 µM) 1.1% | insulin secretion stimulation [2] 11.2% | viability decrease [3] 7.4% | tube area decrease [4] -15.5% | GLP1 secretion stimulation [5] 1% | inhibition of viability [6] 22.7% | viability decrease (inhibition) [7] 28.1% | viability decrease (inhibition) [8] -4.8% | inhibition [9] 1.67% | red/green cell ratio (normalised) [10] 1.11 | z-score [12, 18] 0.438 and -0.212 and 0.265 | remaining NAD [13] 10 nM | luciferase signal [14] 124 AU | log fold change Tl+ flux (F380Y) -0.0291 | log fold change Tl+ flux (F380Y/beta2Delta) -0.0218 | log fold change Tl+ flux [15] -0.0144 | log fold change Tl+ flux (R275C) -0.00524 | log fold change Tl+ flux (R275C/beta1) -0.0059 | log fold change Tl+ flux (R275C/beta2Delta) -0.00567
1.38: normalised cell number [10, 16]
-0.9%: nuclear beta-catenin stimulation ([1]; stimulation, at 2 µM)
